# TDP1 cell noCPT = qHTS for Inhibitors of human tyrosyl-DNA phosphodiesterase 1 (TDP1): qHTS in cells in absence of CPT; DT40 Tdp1-/- hTDP1 cells, no CPT, ATP luminescence, 48 h; Potency, µM (series often up to 46.2 µM), for inactives: at the highest dose activity change, negative = growth inhibition, hits mostly inhibitors; 420,000 compounds, 15% hits; AID 686978, 2013; note: potency is the fitted concentration of half-maximal effect; % is set by controls: 0 for no effect and ±100 for the full control effect; nearly all actives have a fitted effect of over 55% in size
#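 Growth of hTDP1-complemented DT40 Tdp1-knockout cells is measured by ATP luminescence after at least 48 hr compound exposure at 37 °C, with DMSO substituting for the 20 nM CPT used in the parallel screen.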
# HepG2 tox = qHTS for Inhibitors of TGF-b: Cytotox Counterscreen; HepG2 CAGA-GFP viability, ATP luminescence, 18 h; Potency, µM (doses to about 46.1 µM), for the others: at the highest dose activity change, negative = cytotoxicity, usual class: cytotoxic; 410,000 compounds, 0.76% hits; AID 588856, 2011; note: potency is the fitted concentration of half-maximal effect
#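 CellTiter-Glo luminescence gave cytotoxicity after 18 hours at 37 degrees C. The cells were HepG2 CAGA-GFP in 1% FBS DMEM, stimulated with 500 pg/mL TGF-beta after compound addition. %Activity was normalised to no-cell wells (complete cell-killing) and DMSO (no toxicity), and curves were fitted and classified.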
# TDP1 cell CPT = qHTS for Inhibitors of human tyrosyl-DNA phosphodiesterase 1 (TDP1): qHTS in cells in presence of CPT. chicken DT40 Tdp1-/-;hTDP1 cells + 20 nM CPT, ATP luminescence, 48 h. Potency, µM (top dose mostly 46.2 µM), for inactives: at the highest dose activity change, negative = growth inhibition, usual class: inhibitors. 420,000 compounds, 12% hits; note: potency is the fitted concentration of half-maximal effect; % is set by controls: 0 for no effect and ±100 for the full control effect; nearly all actives have a fitted effect of over 55% in size
#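 Chicken DT40 Tdp1-/- cells stably complemented with human TDP1 were seeded at 400 cells/well in medium containing 20 nM camptothecin, exposed to pin-transferred compounds, and grown at 37 °C for at least 48 hr. Viability was read as ATP luminescence.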
# TDP1 inh = qHTS Assay for Inhibitors of Tyrosyl-DNA Phosphodiesterase (TDP1) | Tyrosyl-DNA phosphodiesterase 1 (Homo sapiens), Q9NUW8 | recombinant TDP1, AlphaScreen DNA substrate cleavage | Potency, µM (doses to about 130 µM), inactives show top-dose activity change, negative = inhibition, actives largely listed as inhibitors | 350,000 compounds, 0.28% hits; note: potency is the fitted concentration of half-maximal effect; % is set by controls: 0 for no effect and ±100 for the full control effect; nearly all actives have a fitted effect of over 40% in size
# Target sequence (Q9NUW8 whole entry, looked up): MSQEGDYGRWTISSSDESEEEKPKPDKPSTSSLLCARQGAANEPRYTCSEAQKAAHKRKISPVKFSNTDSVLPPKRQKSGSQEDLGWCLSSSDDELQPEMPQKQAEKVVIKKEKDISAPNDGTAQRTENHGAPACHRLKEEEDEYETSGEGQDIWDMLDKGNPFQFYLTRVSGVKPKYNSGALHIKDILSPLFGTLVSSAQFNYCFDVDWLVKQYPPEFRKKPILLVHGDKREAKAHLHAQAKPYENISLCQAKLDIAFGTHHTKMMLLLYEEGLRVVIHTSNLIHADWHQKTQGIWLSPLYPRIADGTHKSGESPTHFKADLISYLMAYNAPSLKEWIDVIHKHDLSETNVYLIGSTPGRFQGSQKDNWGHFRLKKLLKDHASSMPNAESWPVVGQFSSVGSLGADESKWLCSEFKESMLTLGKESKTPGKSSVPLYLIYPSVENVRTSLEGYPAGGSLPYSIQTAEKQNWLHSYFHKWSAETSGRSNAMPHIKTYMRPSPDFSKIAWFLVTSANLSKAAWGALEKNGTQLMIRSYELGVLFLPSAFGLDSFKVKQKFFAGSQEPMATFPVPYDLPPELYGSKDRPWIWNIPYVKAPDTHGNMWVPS
#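 Recombinant E. coli-expressed Tdp1 (1 nM) preincubated with compound 15 min at RT, then 5'-biotin/3'-phosphotyrosine-FITC DNA substrate (15 nM) added for 5 min. AlphaScreen beads (10 ug/ml) added, 10 min RT; tyrosine-FITC cleavage read as signal loss.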
# TGFb inhibitor = qHTS for Inhibitors of TGF-b; HepG2 CAGA-GFP TGF-b/SMAD3 reporter, GFP fluorescence, 18 h; TGF-beta stimulated, 500 pg/mL final; 410,000 compounds, 1.2% hits; Potency, µM (titrated, usually from 46.1 µM), for the others: top-dose activity, negative = inhibition, hits mostly inhibitors; note: potency is the fitted concentration of half-maximal effect; % is set by controls: 0 for no effect and ±100 for the full control effect; nearly all actives have a fitted effect of over 65% in size
#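 Using HEPG2 CAGA-GFP reporter cells at 1000 cells/well, we pinned test compounds, stimulated with recombinant TGF-beta (500 pg/mL final) and measured total well GFP after 18 h.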
# IL1B secr inh = qHTS for Inhibitors of Inflammasome Signaling: IL-1-beta AlphaLISA Primary Screen; THP-1 LPS/ATP IL-1B secretion, AlphaLISA, 16 h; active compounds read low; activity change, % at 57.5 µM; 360,000 compounds, 4.7% hits; AID 743279, 2014; in the data active = activity change below about -50%; inconclusive = mostly about -30% to -49%; note: % is set by controls: 0 for no effect and ±100 for the full control effect
#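 Secreted IL-1B measured by AlphaLISA bead assay after 16 h compound exposure of THP-1 cells; compounds (final up to 57.5 uM) added 1 h before LPS (250 ng/mL) and ATP (1.25 mM) stimulation; lower signal means less secretion.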
# Active calls of the source: *; ? = inconclusive; . = no result shown; [ ] = remark or other dose. Sampled rows, rich in hits. Any-hit rate of the full collection: about 19%. Unless noted, calls come from the whole dose curve; as a rule, active = well fitted curve in the direction sought with a large enough effect; inconclusive = small, poorly fitted or top-dose-only effect, or another doubt; inactive = no such curve, though single readings can be large; an effect the other way counts as inactive or inconclusive.
SMILES,TDP1 cell noCPT,HepG2 tox,TDP1 cell CPT,TDP1 inh,TGFb inhibitor,IL1B secr inh
CC1CCCCN1C(=O)CSc1nnc(-c2ccccc2Cl)o1 (centres undefined),?,-9%,-27%,-4%[12.3 µM],-3%,.
Cc1ccc(-n2nc(C)c3c(C)c(CCC(=O)NCc4ccc(Cl)cc4)c(C)nc32)cc1,?,1%,?,0%,.,.
C/C(=N\NC(=O)COc1ccccc1-c1ccccc1)c1ccc(O)cc1O,?,-105%,21µM*,.,?,169
CCOC(=O)Nc1ccc2c(c1)C(=NO)c1ccccc1-2,21µM*,-23%,18µM*,.,0%,-75*
O=C(CCCn1c(=O)[nH]c2ccc(Br)cc2c1=O)N1CCN(c2cccc(Cl)c2)CC1,8.2µM*,-28%,15µM*,0%,5µM*,.
Cc1cccc(N2CCN(C(=O)c3ccc4nc(N5CCC(C)CC5)sc4c3)CC2)c1C,16µM*,-27%,21µM*,5%,-13%,.
CC(=O)C1=CCC(c2ccc(C)cc2)N(S(=O)(=O)c2ccc(C)cc2)C1 (centres undefined),?,0%,?,.,?,25
O=C(NC1CCCCC1)C1(S(=O)(=O)c2ccc(Cl)cc2)CC1,-9%,-32%,-28%,4%[0.0935 µM],5%,-10
O=C(Nc1ccc(Cl)cc1F)c1cc(S(=O)(=O)NC2CCCCCC2)ccc1F,?,-61%,21µM*,7%,?,.
CC1(C(=O)NCc2ccco2)Cc2c(-c3ccccc3)ccnc2O1 (centres undefined),2.3µM*,-37%,2.6µM*,.,-26%,56
CCN1C(N(C)CCc2cccs2)=N[C@@H](c2ccccc2)C(C(=O)OC)=C1C,?,-4%,?,.,13%,12
COc1ccc(CN(C)C(=O)CNC(=O)c2cccs2)c(OC)c1,13%,-27%,9%,1%,2%,4
CC(C)CC(=O)Nc1cc(-c2ccccc2F)nn1-c1ccccc1,12µM*,1%,26µM*,-3%,4%,.
COc1ccc2nc(NC(=O)Nc3ccccc3OC)sc2c1,5.2µM*,-1%,9.2µM*,7%,-7%,-7
Cc1ccc(NCc2cccn2-c2nnc(N3CCC(C(=O)NCc4ccccc4C)CC3)s2)cc1,16µM*,-17%,?,2%,.,.
CC1C(=O)N(Cc2cn(Cc3ccco3)nn2)CCS(=O)(=O)N1Cc1ccc(-c2cccnc2)cc1 (centres undefined),?,10%,?,.,2%,?
COc1cccc(-n2c(-c3ccco3)nc3c(cnn3-c3ccccc3C)c2=O)c1,18µM*,-9%,21µM*,7%,?,.
CN(C)c1nn2c(-c3ccccc3)nnc2o1,-26%,-23%,0%,.,-5%,3
CN1CCN2c3ccccc3CC(C#N)(C#N)C2C1 (centres undefined),5%,3%,-6%,.,1%,8
CCOC(=O)c1sc(NC(=O)Nc2ccccc2Cl)cc1C,15µM*,-45%,23µM*,8%,?,-16
CC(C)c1cnc2c(c1SCC(=O)O)c(=O)n(C)c(=O)n2C,6%,-8%,1%,5%,1%,.
Cc1cc(C)c(OCC(=O)N/N=C/c2ccc3c(c2)OCO3)c(C)c1,5.8µM*,-7%,2.9µM*,4%,?,7
O=[N+]([O-])c1ccccc1NC1CCN(Cc2ccccc2)CC1,-26%,-28%,-2%,4%,0%,?
O=C(/C=C/c1cccnc1)c1ccc(F)c(F)c1,16µM*,-6%,?,4%,-9%,-75*
C=CC[C@@H](Cc1ccc(F)cc1)C(=O)OC[C@H]1CCCN1C(=O)[C@@H](CC=C)CC(=O)N[C@H](CO)Cc1ccccc1,?,-3%,?,2%,?,-16
SMILES,TDP1 cell noCPT,HepG2 tox,TDP1 cell CPT,TDP1 inh,TGFb inhibitor,IL1B secr inh
C=CCc1c(C)nc(SC)nc1Nc1ccc(C(=O)O)cc1,-12%,-21%,-10%,2%,19%,11
CC(CCc1ccc2c(c1)OCO2)NN (centres undefined),2%,.,14%,.,.,.
Cc1c(Cl)cccc1NC(=O)COC(=O)c1c2c(nc3ccccc13)CCN(Cc1ccccc1)C2,16µM*,-34%,?,3%,?,0
CCCCSc1nnc2c(n1)OC(c1ccc(C)s1)Nc1ccccc1-2 (centres undefined),12µM*,-10%,18µM*,7%,1%,.
Cc1ccccc1CN1C(=O)c2ccccc2S(=O)c2ccc(C(=O)NCc3ccccc3)cc21 (centres undefined),?,-20%,?,3%,-3%,.
CC(C)CN(CCNC(=O)CCN1N=C(c2ccccc2)CCC1=O)CC(C)C,-20%,-16%,-25%,3%,0%,.
